Measured values taken from PubChem BioAssay (NCATS).
Results filed as inconclusive are left out. A call without a number means that no potency is given here. Active and inactive are the calls of the source. Calls follow the shape of the dose curve; as a rule, active = well fitted curve in the direction sought with a large enough effect; inconclusive = small, poorly fitted or top-dose-only effect, or another doubt; inactive = no such curve, though single readings can be large; an effect the other way counts as inactive or inconclusive.

Legend:
[1] = target: Aldehyde dehydrogenase, mitochondrial (Homo sapiens) (UniProt P05091); assay: qHTS for Inhibitors of the Aldehyde Dehydrogenase Family (ALDH2) Primary screen (AID 2061308); also: nearly all actives have a fitted effect of over 55% in size
[2] = target: Retinaldehyde dehydrogenase 3 (Homo sapiens) (UniProt P47895); assay: qHTS for Inhibitors of the Aldehyde Dehydrogenase Family (ALDH1A3) Primary screen (AID 2061315)

| Structure (SMILES) | Potency [1] | Potency [2] |
| --- | --- | --- |
| Cc1ccc(NS(=O)(=O)c2ccc3c(c2)CCC(=O)N3C)cc1Cl | inactive | inactive |
| COc1cc(NC(=O)C(OC(=O)CNC(=O)c2ccccc2)c2ccccc2)cc(C(F)(F)F)c1 (stereo not drawn) | inactive | inactive |
| CONC(=O)C[C@@H](C#N)NC(=O)[C@@H]1CCCN1C(=O)[C@@H](NC(=O)c1ccc(N)c(Cl)c1)C(C)(C)C | inactive | inactive |
| O=S(=O)(c1ccccc1)N1CCN(c2nccc(-c3cccs3)n2)CC1 | inactive | inactive |
| COc1ccc(NC(=O)c2cnn3c(C)cc(C)nc23)cc1 | inactive | inactive |
| CCc1nn2c(=O)cc(NC3CNC3)nc2s1 | inactive | inactive |
| Cc1ccc(OCCn2c(CCNC(=O)CCN3CCCCC3)nc3ccccc32)cc1 | inactive | inactive |
| N#Cc1c(-c2ccc3ccccc3c2)no[n+]1[O-] | inactive | inactive |
| Cc1cnc(-c2ccccc2C(C)C)nc1NC(C)c1ccc(-c2cccnc2)cc1 (stereo not drawn) | inactive | inactive |
| CCCn1c(C)nc2c(NCCN3CCCCC3)nc(C)nc21 | inactive | inactive |
| COc1ccc(C(=O)Nc2nnc(-c3ccco3)o2)cc1 | inactive | inactive |
| Cc1cnc(N2CCC(C(N)=O)CC2)nc1-c1cccc(N(C)C)c1 | inactive | inactive |
| O=C(c1ccc2c(c1)ncn2-c1cccc(Cl)c1)N1CCCCC1 | inactive | inactive |
| CC[C@H](C)[C@H](NC(=O)[C@H]([C@@H](C)CC)N(C)C(C)=O)C(=O)N[C@H](C(=O)N[C@@H](CC(C)C)C(=O)[C@@]1(C)CO1)[C@@H](C)O | inactive | inactive |
